Data: the supplement of paper PMC8728848
Many of the other results were omitted from the sample, so the strongest signals are more common in it than they were.

Key:
Experiment in all cases: glycan array binding signal (z-score within array); higher = stronger binding
Settings in all cases: glycan notation: IUPAC condensed, linker removed
[1] = target: Ara(a1-5)Ara(a1-5)Ara(a1-5)Ara(a1-5)Ara(a1-5)Ara
Summary of the method: (§1)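 From the Consortium for Functional Glycomics database, 3228 arrays were curated, keeping only those whose protein sequence was available. Binding is given as a within-array Z-score averaged across arrays sharing a protein sequence and across linkers. Negative Z-scores can be read as non-binding.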

[2] = target: Fuc(a1-2)Gal(b1-3)GlcNAc(b1-3)Gal(b1-4)Glc
Summary of the method: as §1

[3] = target: Gal(b1-3)GlcNAc(b1-3)[Gal(b1-4)GlcNAc(b1-6)]Gal(b1-4)Glc
Summary of the method: as §1

[4] = target: Gal(b1-4)GlcNAc(b1-3)[Gal(b1-4)GlcNAc(b1-6)]Gal(b1-4)GlcNAc(b1-3)[Gal(b1-4)GlcNAc(b1-6)]Gal(b1-4)GlcNAc(b1-3)[Gal(b1-4)GlcNAc(b1-6)]Gal(b1-4)GlcNAc(b1-3)[Gal(b1-4)GlcNAc(b1-6)]Gal(b1-4)GlcNAc(b1-3)Gal(b1-4)Glc
Summary of the method: as §1

[5] = target: Gal3S(b1-3)[Fuc(a1-4)]GlcNAc(b1-3)Gal(b1-4)Glc
Summary of the method: as §1

[6] = target: Gal3S(b1-4)GlcNAc(b1-3)Gal
Summary of the method: as §1

[7] = target: Glc(a1-2)Glc(a1-3)Glc(a1-3)Man(a1-2)Man(a1-2)Man(a1-3)[Man(a1-3)[Man(a1-6)]Man(a1-6)]Man(b1-4)GlcNAc
Summary of the method: as §1

Glc(a1-3)Glc = target: Glc(a1-3)Glc
Summary of the method: as §1

[8] = target: Glc(a1-3)Glc(a1-3)Man(a1-2)Man(a1-2)Man(a1-3)[Man(a1-3)[Man(a1-6)]Man(a1-6)]Man(b1-4)GlcNAc
Summary of the method: as §1

[9] = target: Glc(a1-3)Man(a1-2)Man(a1-2)Man(a1-3)[Man(a1-2)Man(a1-3)[Man(a1-2)Man(a1-6)]Man(a1-6)]Man(b1-4)GlcNAc(b1-4)GlcNAc
Summary of the method: as §1

Glc(a1-6)Glc = target: Glc(a1-6)Glc
Summary of the method: as §1

[10] = target: Glc(a1-6)Glc(a1-6)Glc(a1-6)Glc
Summary of the method: as §1

[11] = target: Glc(a1-6)Glc(a1-6)Glc(a1-6)Glc(a1-6)Glc
Summary of the method: as §1

[12] = target: Glc(a1-6)Glc(a1-6)Glc(a1-6)Glc(a1-6)Glc(a1-6)Glc
Summary of the method: as §1

[13] = target: Glc(b1-4)Glc(b1-4)Glc(b1-4)Glc(b1-4)Glc(b1-4)Glc
Summary of the method: as §1

GlcA3S(b1-3)Gal = target: GlcA3S(b1-3)Gal
Summary of the method: as §1

[14] = target: GlcNAc(b1-3)[GlcNAc(b1-6)]Gal(b1-4)GlcNAc(b1-3)[GlcNAc(b1-6)]Gal(b1-4)GlcNAc(b1-3)Gal(b1-4)Glc
Summary of the method: as §1

[15] = target: HexA(a1-3)GalNAc6S(b1-4)GlcA(b1-3)GalNAc6S
Summary of the method: as §1

Man(a1-2)Man = target: Man(a1-2)Man
Summary of the method: as §1

[16] = target: Man(a1-3)[Man(a1-6)]Man(b1-4)GlcNAc(b1-4)GlcNAc
Summary of the method: as §1

Man(b1-4)GlcNAc = target: Man(b1-4)GlcNAc
Summary of the method: as §1

[17] = target: Man6P(a1-3)Man(a1-3)Man(a1-3)Man(a1-2)Man
Summary of the method: as §1

[18] = target: Neu5Ac(a2-3)Gal(b1-3)GalNAc(b1-4)[Neu5Ac(a2-3)]Gal(b1-4)Glc
Summary of the method: as §1

[19] = target: Neu5Ac(a2-3)Gal(b1-3)[Fuc(a1-4)]GlcNAc
Summary of the method: as §1

[20] = target: Neu5Ac(a2-3)Gal(b1-3)[Fuc(a1-4)]GlcNAc(b1-3)Gal(b1-4)Glc
Summary of the method: as §1

Neu5Ac(a2-8)Neu5Ac = target: Neu5Ac(a2-8)Neu5Ac
Summary of the method: as §1

[21] = target: Neu5Ac9Ac(a2-6)Gal(b1-4)GlcNAc
Summary of the method: as §1

Fuc(a1-2)Gal = target: Fuc(a1-2)Gal
Summary of the method: as §1

[22] = target: Fuc(a1-2)Gal(b1-3)GalNAc(b1-3)Gal
Summary of the method: as §1

[23] = target: Fuc(a1-2)Gal(b1-4)[Fuc(a1-3)]GlcNAc
Summary of the method: as §1

[24] = target: Fuc(a1-2)Gal(b1-4)[Fuc(a1-3)]GlcNAc(b1-2)Man(a1-3)[Fuc(a1-2)Gal(b1-4)[Fuc(a1-3)]GlcNAc(b1-2)Man(a1-6)]Man(b1-4)GlcNAc(b1-4)[Fuc(a1-6)]GlcNAc
Summary of the method: as §1

Fuc(a1-2)[Gal(a1-3)]Gal = target: Fuc(a1-2)[Gal(a1-3)]Gal
Summary of the method: as §1

[25] = target: Fuc(a1-2)[Gal(a1-3)]Gal(b1-3)GlcNAc(b1-6)GalNAc
Summary of the method: as §1

[26] = target: Fuc(a1-2)[Gal(a1-3)]Gal(b1-4)GlcNAc(b1-2)Man
Summary of the method: as §1

[27] = target: Fuc(a1-2)[GalNAc(a1-3)]Gal
Summary of the method: as §1

[28] = target: Fuc(a1-2)[GalNAc(a1-3)]Gal(b1-4)Glc
Summary of the method: as §1

[29] = target: Fuc(a1-2)[GalNAc(a1-3)]Gal(b1-4)GlcNAc
Summary of the method: as §1

[30] = target: Fuc(a1-2)[GalNAc(a1-3)]Gal(b1-4)GlcNAc(b1-2)Man(a1-3)[Fuc(a1-2)[GalNAc(a1-3)]Gal(b1-4)GlcNAc(b1-2)Man(a1-6)]Man(b1-4)GlcNAc(b1-4)[Fuc(a1-6)]GlcNAc
Summary of the method: as §1

[31] = target: Fuc(a1-2)[GalNAc(a1-3)]Gal(b1-4)GlcNAc(b1-3)GalNAc
Summary of the method: as §1

[32] = target: Fuc(a1-3)[Gal(b1-4)]Glc6S
Summary of the method: as §1

[33] = target: Fuc(a1-3)[GalNAc(b1-4)]GlcNAc
Summary of the method: as §1

Fuc(a1-4)GlcNAc = target: Fuc(a1-4)GlcNAc
Summary of the method: as §1

[34] = target: Gal(a1-3)Gal(b1-3)GlcNAc(b1-3)GalNAc
Summary of the method: as §1

[35] = target: Gal(a1-3)Gal(b1-4)GlcNAc(b1-6)GalNAc
Summary of the method: as §1

[36] = target: Gal(a1-4)Gal(b1-4)GlcNAc(b1-2)Man(a1-3)[Gal(a1-4)Gal(b1-4)GlcNAc(b1-2)Man(a1-6)]Man(b1-4)GlcNAc(b1-4)GlcNAc
Summary of the method: as §1

Gal(b1-3)Gal(b1-4)GlcNAc = target: Gal(b1-3)Gal(b1-4)GlcNAc
Summary of the method: as §1

[37] = target: Gal(b1-3)GlcNAc(b1-2)Man(a1-3)[Gal(b1-3)GlcNAc(b1-2)Man(a1-6)]Man(b1-4)GlcNAc(b1-4)GlcNAc
Summary of the method: as §1

[38] = target: Gal(b1-3)GlcNAc(b1-3)Gal(b1-4)GlcNAc(b1-2)Man(a1-3)[Gal(b1-3)GlcNAc(b1-3)Gal(b1-4)GlcNAc(b1-2)Man(a1-6)]Man(b1-4)GlcNAc(b1-4)GlcNAc
Summary of the method: as §1

[39] = target: Gal(b1-3)[Fuc(a1-4)]GlcNAc(b1-2)Man
Summary of the method: as §1

[40] = target: Gal(b1-3)[Fuc(a1-4)]GlcNAc(b1-3)Gal(b1-3)[Fuc(a1-4)]GlcNAc
Summary of the method: as §1

[41] = target: Gal(b1-3)[Neu5Ac(b2-6)]GalNAc
Summary of the method: as §1

Gal(b1-4)Glc = target: Gal(b1-4)Glc
Summary of the method: as §1

Gal(b1-4)GlcNAc(b1-2)Man = target: Gal(b1-4)GlcNAc(b1-2)Man
Summary of the method: as §1

[42] = target: Gal(b1-4)GlcNAc(b1-2)Man(a1-6)Man(b1-4)GlcNAc(b1-4)GlcNAc
Summary of the method: as §1

[43] = target: Gal(b1-4)GlcNAc(b1-3)Gal(b1-4)GlcNAc(b1-3)Gal(b1-4)GlcNAc(b1-2)Man(a1-3)[Gal(b1-4)GlcNAc(b1-3)Gal(b1-4)GlcNAc(b1-3)Gal(b1-4)GlcNAc(b1-2)Man(a1-6)]Man(b1-4)GlcNAc(b1-4)[Fuc(a1-6)]GlcNAc
Summary of the method: as §1

[44] = target: Gal(b1-4)GlcNAc(b1-3)Gal(b1-4)GlcNAc(b1-3)Gal(b1-4)GlcNAc(b1-2)[Gal(b1-4)GlcNAc(b1-3)Gal(b1-4)GlcNAc(b1-3)Gal(b1-4)GlcNAc(b1-6)]Man(a1-6)[Gal(b1-4)GlcNAc(b1-3)Gal(b1-4)GlcNAc(b1-3)Gal(b1-4)GlcNAc(b1-2)Man(a1-3)]Man(b1-4)GlcNAc(b1-4)[Fuc(a1-6)]GlcNAc
Summary of the method: as §1

[45] = target: Gal(b1-4)GlcNAc(b1-3)Gal(b1-4)GlcNAc(b1-3)Gal(b1-4)GlcNAc(b1-3)Gal(b1-4)GlcNAc(b1-2)Man(a1-3)[Gal(b1-4)GlcNAc(b1-3)Gal(b1-4)GlcNAc(b1-3)Gal(b1-4)GlcNAc(b1-3)Gal(b1-4)GlcNAc(b1-2)Man(a1-6)]Man(b1-4)GlcNAc(b1-4)GlcNAc
Summary of the method: as §1

B1: Malectin (Xenopus laevis), Q6INX3 (protein)
chain: SGLADKVIWAVNAGGESHVDVHGIHYRKDPLEGRVGRASDYGMKLPILRSNPEDQVLYQTERYNEDSFGYDIPIKEEGEYVLVLKFAEVYFAQSQQKVFDVRVNGHTVVKDLDIFDRVGHSTAHDEIIPISIKKGKLSVQGEVSTFTGKLSVEFVKGYYDNPKVCALFIMKGTADDVPMLQPHPGLE
glycan array binding signal (z-score) [1]: -0.069 | glycan array binding signal (z-score) [2]: -0.068 | glycan array binding signal (z-score) [3]: -0.075 | glycan array binding signal (z-score) [4]: -0.066 | glycan array binding signal (z-score) [5]: -0.076 | glycan array binding signal (z-score) [6]: -0.076 | glycan array binding signal (z-score) [7]: 0.052 | glycan array binding signal (z-score) (Glc(a1-3)Glc): 0.041 | glycan array binding signal (z-score) [8]: 8.46 | glycan array binding signal (z-score) [9]: -0.171 | glycan array binding signal (z-score) (Glc(a1-6)Glc): -0.214 | glycan array binding signal (z-score) [10]: 0.133 | glycan array binding signal (z-score) [11]: 0.876 | glycan array binding signal (z-score) [12]: 1.32 | glycan array binding signal (z-score) [13]: -0.198 | glycan array binding signal (z-score) (GlcA3S(b1-3)Gal): -0.074 | glycan array binding signal (z-score) [14]: -0.076 | glycan array binding signal (z-score) [15]: -0.074 | glycan array binding signal (z-score) (Man(a1-2)Man): -0.076 | glycan array binding signal (z-score) [16]: -0.072 | glycan array binding signal (z-score) (Man(b1-4)GlcNAc): -0.075 | glycan array binding signal (z-score) [17]: -0.075 | glycan array binding signal (z-score) [18]: -0.076 | glycan array binding signal (z-score) [19]: -0.076 | glycan array binding signal (z-score) [20]: -0.076 | glycan array binding signal (z-score) (Neu5Ac(a2-8)Neu5Ac): -0.073 | glycan array binding signal (z-score) [21]: -0.073

B2: LBL-152 (Laetiporus bicolor), B0D650 (protein)
chain: MSNEYNPPLGIAFRLCGLASDRVLFSRVSPSPEVFHHPKSEVYPDQWFVAIPGSGQNAGCYAIKSKNTGKVLFSRMSPDPRVGHIDGDGKYPDNWFKFEAGSGKYAGYFRLRAVASDTVLVSRTSTGTDTQVINYPATSAKYDDQYFTILFDHHHHHH
glycan array binding signal (z-score) (Fuc(a1-2)Gal): -0.151 | glycan array binding signal (z-score) [22]: -0.162 | glycan array binding signal (z-score) [23]: -0.157 | glycan array binding signal (z-score) [24]: -0.147 | glycan array binding signal (z-score) (Fuc(a1-2)[Gal(a1-3)]Gal): -0.145 | glycan array binding signal (z-score) [25]: -0.156 | glycan array binding signal (z-score) [26]: -0.153 | glycan array binding signal (z-score) [27]: -0.151 | glycan array binding signal (z-score) [28]: -0.157 | glycan array binding signal (z-score) [29]: -0.156 | glycan array binding signal (z-score) [30]: -0.156 | glycan array binding signal (z-score) [31]: -0.155 | glycan array binding signal (z-score) [32]: -0.156 | glycan array binding signal (z-score) [33]: -0.141 | glycan array binding signal (z-score) (Fuc(a1-4)GlcNAc): -0.151 | glycan array binding signal (z-score) [34]: -0.158 | glycan array binding signal (z-score) [35]: -0.162 | glycan array binding signal (z-score) [36]: -0.132 | glycan array binding signal (z-score) (Gal(b1-3)Gal(b1-4)GlcNAc): -0.158 | glycan array binding signal (z-score) [37]: -0.154 | glycan array binding signal (z-score) [38]: -0.136 | glycan array binding signal (z-score) [39]: -0.159 | glycan array binding signal (z-score) [40]: -0.16 | glycan array binding signal (z-score) [41]: -0.154 | glycan array binding signal (z-score) (Gal(b1-4)Glc): -0.156 | glycan array binding signal (z-score) (Gal(b1-4)GlcNAc(b1-2)Man): -0.148 | glycan array binding signal (z-score) [42]: -0.156 | glycan array binding signal (z-score) [43]: 5.46 | glycan array binding signal (z-score) [44]: 4.41 | glycan array binding signal (z-score) [45]: 5.39
